About 79,000 compounds went through this panel and 15% of them were active in at least one assay; those are over-represented in the sample as a whole. Cut-off read from the data, not from the text of the source: active = growth inhibition above about 70%; inactive = the rest.
Tests used:
[1] = NCI Yeast Anticancer Drug Screen. Data for the rad50 strain (AID 155);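 note: 0% = growth of vehicle-only cultures of the same strain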; conditions: S. cerevisiae rad50 strain growth inhibition; at 50.0 µM; stronger effect = higher value
Outline: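 Vehicle-treated cultures provide the reference for the growth inhibition reported for compound-exposed, repair-deficient yeast.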

[2] = NCI Yeast Anticancer Drug Screen. Data for the mec2-1 strain (AID 157); conditions: S. cerevisiae mec2-1 strain, at 50.0 µM, stronger effect = higher value
Outline: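 Mutant yeast (mec2-1) grown with compound; growth inhibition relative to vehicle control reported.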

[3] = NCI Yeast Anticancer Drug Screen. Data for the sgs1 mgt1 strain (AID 161);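 note: 0% = growth of cultures given vehicle only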; conditions: S. cerevisiae sgs1 mgt1 strain, at 50.0 µM, stronger effect = higher value
Outline: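 This yeast growth screen uses a strain with defined DNA-repair lesions; compound-treated growth is compared with vehicle-treated growth.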

[4] = NCI Yeast Anticancer Drug Screen. Data for the cln2 rad14 strain (AID 165);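 note: 0% = growth equal to vehicle treated cultures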; conditions: S. cerevisiae cln2 rad14 strain, at 50.0 µM, stronger effect = higher value
Outline: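 Readout is yeast growth inhibition versus vehicle-treated controls, using a strain with cln2 and rad14 alterations exposed to compound.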

[5] = NCI Yeast Anticancer Drug Screen. Data for the bub3 strain (AID 167); conditions: S. cerevisiae bub3 mutant strain, at 50.0 µM, stronger effect = higher value
Outline: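 Mutant yeast screening strain plus compound; vehicle-treated cultures serve as the 0% inhibition reference.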

[6] = NCI Yeast Anticancer Drug Screen. Data for the mlh1 rad18 strain (AID 175); conditions: S. cerevisiae mlh1 rad18 strain growth inhibition; at 50.0 µM; stronger effect = higher value
Outline: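 Genetically defined yeast (DNA repair-deficient) exposed to compounds; growth inhibition determined relative to vehicle.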

Measured: growth inhibition

CCOCCN(CCOCC)c1ncnc2[nH]ncc12
inactive: [1] 9.15% | [2] 5.15% | [3] 9.95% | [4] -25.2% | [5] 21.6% | [6] 10.6%

ClC(Cl)=C(Cl)C1(Cl)CC1COCc1ccccc1 (configuration not stated)
inactive: [1] 45.5% | [2] -10.1% | [3] -4.05% | [4] 17.9% | [5] -7.85% | [6] -3%

O=C1NC(=O)N(C(F)(F)F)C(F)(F)N1C(F)(F)F
inactive: [1] 1.25% | [2] 4.55% | [3] 3.75% | [4] 30.9% | [5] 5.8% | [6] 23.1%

COc1ccc(-n2cc[n+](C)c2/C=N\O)cc1
inactive: [1] -3.1% | [2] 0.95% | [3] 3.2% | [4] -43.3% | [5] -31.8% | [6] -13.6%

CSCCCO
inactive: [1] -12.8% | [2] -20.6% | [3] 10.5% | [4] -39.1% | [5] -2.45% | [6] -7.4%

CCCCCC(=O)Nc1cc(S(=O)(=O)O)cc2cc(S(=O)(=O)O)cc(O)c12
inactive: [1] -24.1% | [2] -15.2% | [3] -8.85% | [4] 10.7% | [5] -9.85% | [6] -7.7%

Nc1nc2ncc(CCCNc3ccc(C(=O)NC(CCC(=O)O)C(=O)O)cc3)nc2c(=O)[nH]1 (configuration not stated)
inactive: [1] 33% | [2] 15.4% | [3] 8.3% | [4] 10.2% | [5] 3.7% | [6] 22.1%

c1ccc2c3c([nH]c2c1)CCCCCC3
inactive: [1] 19.2% | [2] 14.6% | [3] 15.1% | [4] 13.2% | [5] 21.8% | [6] 15.9%

C=CCNC(=S)N1CC(C)C(=O)Nc2ccccc21 (configuration not stated)
inactive: [1] -26.1% | [2] -18.2% | [3] -29.9% | [4] 6.6% | [5] 11.3% | [6] -14.4%

CNC(=S)SCc1ccc(Cl)cc1
inactive: [1] -10.6% | [2] -12.5% | [3] 11.4% | [4] -36.6% | [5] 40.8% | [6] 2.7%

CCOc1ccc(NC(=O)C(=O)C(/C(=N/N)C(=O)OC)c2nc3ccc([N+](=O)[O-])cc3[nH]c2=O)cc1 (configuration not stated)
inactive: [1] 6.9% | [2] -6% | [3] 3.5% | [4] 13.3% | [5] 7% | [6] 21.9%

CN(/N=C/c1ccccc1)c1nnnn1-c1ccccc1
inactive: [1] 3.2% | [2] -5.7% | [3] -5.85% | [4] 33% | [5] 0.6% | [6] 9.9%

COc1cc(Nc2cnc3ccc(C(F)(F)F)cc3n2)cc(OC)c1OC
inactive: [1] -0.3% | [2] 4.9% | [3] 1.15% | [4] -0.8% | [5] -16.9% | [6] -3.5%

CCOC(=O)c1cnc(=O)n(Cc2ccccc2)c1N
inactive: [1] -1.25% | [2] 0.65% | [3] 10.9% | [4] 0.45% | [5] 0.35% | [6] -8.15%

CCCCCCCCCCCC(=O)OCc1ccccc1
inactive: [1] -3.9% | [2] 17.8% | [3] 3.1% | [4] 18.2% | [5] -3.5% | [6] 25.8%

CCOc1ccc(Br)cc1/C=N\NC(=O)c1ccccc1N(C)C
inactive: [1] -8.8% | [2] -11.6% | [3] -16.8% | [4] -23.6% | [5] -2.25% | [6] -11.2%

CC(=O)NCc1cccc[n+]1[O-]
inactive: [1] 14.8% | [2] -12% | [3] -3.8% | [4] -59.3% | [5] -6.85% | [6] -7.2%

CC1(Br)S(=O)(=O)OCCOS1(=O)=O
inactive: [1] -23% | [2] -15.9% | [3] -12.3% | [4] 6.1% | [5] -24.2% | [6] -42.5%

c1cc2c([nH]1)CCCC2
inactive: [1] 12.5% | [2] 14.3% | [3] 2.45% | [4] 21.1% | [5] 23.6% | [6] 13.9%

CS/N=C(\c1ccccc1)N(C)C
inactive: [1] -23.9% | [2] -4.05% | [3] -1.45% | [4] -25.1% | [5] -1.6% | [6] 3.35%

CC(C)(C(=O)O)C(=O)O
inactive: [1] 6.9% | [2] 3.25% | [3] 0.6% | [4] 8.2% | [5] 21.4% | [6] 3.1%

COC(=O)c1ccc(Cl)c(Cl)c1Cl
inactive: [1] -3.6% | [2] -7.35% | [3] -19.6% | [4] -11.8% | [5] 6.1% | [6] -26.3%

CCOC(O)C(F)(F)C(F)(F)C(F)(F)F (configuration not stated)
inactive: [1] 9.05% | [2] -32.2% | [3] 3.5% | [4] 20.9% | [5] -7.95% | [6] 20.1%

COC(=O)C1(C)C(=O)NC(=O)CC1C (configuration not stated)
inactive: [1] 9.65% | [2] 0% | [3] 1% | [4] -30.5% | [5] -2.5% | [6] -3.2%

COc1ccc2c(c1)OCc1c-2oc2ccccc2c1=O
inactive: [1] -24.8% | [2] -4.55% | [3] -10.9% | [4] -25.4% | [5] -3.95% | [6] -5.3%

NCCCCCCN
inactive: [1] -50.6% | [2] -6.05% | [3] -36.6% | [4] -46.8% | [5] -45.5% | [6] -65%

CCOC(=O)C[n+]1cccc(Br)c1
inactive: [1] -2.6% | [2] 6.45% | [3] -6.85% | [4] -6.5% | [5] 16.3% | [6] -0.45%

CC(Nc1ncccn1)Nc1ncccn1
inactive: [1] -6.4% | [2] 1.8% | [3] 7.75% | [4] -29.9% | [5] -1.95% | [6] -1.75%

C(=C/c1ccc(/C=C/C=C\c2ccccc2)cc1)/C=C/c1ccccc1
inactive: [1] -4.1% | [2] -2.25% | [3] 13.8% | [4] -50.6% | [5] -2.1% | [6] -12.2%

Cc1cnc2ccccc2c1
inactive: [1] -12.2% | [2] -2.15% | [3] -5.45% | [4] 4.35% | [5] 0.45% | [6] 2.8%

O=C(N/N=C/C1CCCCC1)C(=O)N/N=C/C1CCCCC1
inactive: [1] 4.45% | [2] 6.65% | [3] 8.55% | [4] -7.45% | [5] 28.2% | [6] -58.5%

CSC(c1ccc(Oc2ccccc2)cc1)=[N+]1CCCCC1
inactive: [1] 47.2% | [2] 13.2% | [3] 49.4% | [4] 23.2% | [5] 53.5% | [6] 23.7%

Cc1ccccc1NC(=O)Nc1ccc(Nc2ccccc2)cc1
inactive: [1] -6.5% | [2] 32.2% | [3] 9.95% | [4] -11.6% | [5] 5.95% | [6] 25.5%

Clc1ccc(-c2c3nc(c(-c4ccc(Cl)cc4)c4ccc([nH]4)c(-c4ccc(Cl)cc4)c4nc(c(-c5ccc(Cl)cc5)c5ccc2[nH]5)C=C4)C=C3)cc1
inactive: [1] -30.6% | [2] -17.9% | [3] -12.4% | [4] 15.8% | [5] -14.3% | [6] -18.9%

CC1(C)OC2COC3(COC(C)(C)O3)C(O)C2O1 (configuration not stated)
inactive: [1] -9.05% | [2] 0.2% | [3] 4.15% | [4] -3.7% | [5] -6.2% | [6] -24.8%

c1ccc(C2Nc3ccccc3NC2c2ccccc2)cc1 (configuration not stated)
inactive: [1] 29.5% | [2] 5.75% | [3] 24.4% | [4] 20.9% | [5] 60.6% | [6] 56.8%

Fc1ccccc1/C=C/c1cnnc2ccccc12
inactive: [1] 19.9% | [2] 11.1% | [3] 16.1% | [4] -20.4% | [5] 5.2% | [6] 3.15%

CC(=O)C/C(C)=N\NC(=O)c1ccc([N+](=O)[O-])cc1
inactive: [1] -6.15% | [2] -16.8% | [3] 5.65% | [4] 7.35% | [5] 9.9% | [6] 19.6%

CCOC(=O)C1=C(C)N(NC(=O)OC)C2(N)N(NC(=O)OC)C(C)=C(C(=O)OCC)C12C#N (configuration not stated)
inactive: [1] -13.3% | [2] -3.2% | [3] -7.45% | [4] -5.7% | [5] 2.5% | [6] -18.4%

C[N+](C)(C)Cc1cc2ccccc2c2ccccc12
inactive: [1] -23% | [2] -8.9% | [3] -18.8% | [4] -9.55% | [5] -8.35% | [6] 20.1%

O=C(OCc1ccco1)c1ccc([N+](=O)[O-])cc1
inactive: [1] -5.15% | [2] -7.3% | [3] -3.75% | [4] -32.6% | [5] -13.5% | [6] -12.8%

N#Cc1nnn2c1nc(N)c1c(Cl)cccc12
inactive: [1] 0.75% | [2] -17.1% | [3] -4.6% | [4] -0.05% | [5] -11.8% | [6] -8.35%
